Measurements taken from PubChem BioAssay.
Values without a mark were called inactive.

test: E. coli acrAB mutant growth effects, primary screen, E. coli filamentation inducers, strain DRC39, OD650, 24 h (AID 1178); conditions: higher = more signal, called active from +8 up or from −8 down;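 note: growth measured as culture turbidity by optical density at 650 nm; test concentration not given here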

First: CC(C)NC(=O)[C@@]1(c2ccc([N+](=O)[O-])cc2)CC(=O)N(C2CCCCC2)[C@@H]1c1ccc(CO)cc1
Second: CC(C)N1C(=O)C[C@@](C(=O)O)(c2ccc([N+](=O)[O-])cc2)[C@H]1c1ccc(CO)cc1
The z-score of the first is lower: 0.389 for the first, 0.732 for the second.

Going from `CCOC(=O)C[C@H]1[C@H](OC(=O)Cc2ccc3c(c2)OCO3)[C@@H](NC(=O)c2ccc3ccccc3n2)c2cc(OCCCO)ccc2N1C(=O)c1ccccc1` to `COC(=O)[C@@]1(Cc2ccc(OC)cc2)[C@H]2c3cc(C(=O)N(C)C)n(Cc4ccc(C)o4)c3C[C@H]2CN1C(=O)c1ccccc1`, the z-score rises from -0.247 to 0.502.

First: O=c1cccc(-c2ccc([N+](=O)[O-])cc2)o1
Second: [N-]=[N+]=Nc1ccccc1C[C@]1(C(=O)NCC(O)CO)COC(c2ccc(OCCCO)cc2)=N1 (some centres not stated)
The z-score of the first is lower: -0.0154 for the first, 0.87 for the second.

In the case of `CCCCCCCCCC(O)C1C=CC2C(=O)N(c3ccccc3)C(=O)C2N1Nc1cc(OC)c(OC)c(OC)c1` (configuration not stated), the z-score is reported as -1.57.
